# High-throughput results: PubChem BioAssay, National Center for Advancing Translational Sciences (NCATS)
# RORg inh = inhibitors of mouse ROR gamma transcriptional activity. Drosophila S2 Gal4-RORgamma UAS-luciferase reporter, 20 h. AID 2551. 5.4% of 310,000 active. Potency, µM (doses to about 53.6 µM), hits mostly inhibitors. P51450; further: nearly all actives have a fitted effect of over 60% in size
#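 Luciferase reporter read in Schneider cells carrying Gal4-RORγ (mouse) and UAS-Photinus luciferase; cells given compound 1 h before 700 uM copper sulfate induction, then incubated 20 h at ambient temperature.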
# DT40 TDP1 no CPT = qHTS for Inhibitors of human tyrosyl-DNA phosphodiesterase 1 (TDP1): qHTS in cells in absence of CPT | 15% of 420,000 active | Potency, µM (series often up to 46.2 µM), actives largely listed as inhibitors | DT40 Tdp1-/- hTDP1 cells, no CPT, ATP luminescence, 48 h; further: nearly all actives have a fitted effect of over 55% in size
#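 DT40 Tdp1-/-;hTDP1 cells, no CPT (DMSO vehicle only), 400 cells/well; compounds pin-transferred; ≥48 hr, 37 °C; CellTiter-Glo 30 min RT dark, luminescence read.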
# DT40 TDP1 CPT = DT40-hTDP1 cell growth loss with CPT. chicken DT40 Tdp1-/-;hTDP1 cells + 20 nM CPT, ATP luminescence, 48 h. Potency, µM (titrated, usually from 46.2 µM), most hits filed as inhibitors. 12% of 420,000 active; further: nearly all actives have a fitted effect of over 55% in size
#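 Cell growth measured by CellTiter-Glo luminescence after a minimum 48 h, 37 C compound exposure with 20 nM CPT in Tdp1-knockout DT40 cells stably expressing hTDP1, seeded 400/well; qHTS titration format.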
# ALOX12 inh = ALOX12 (human) lipoxygenase inhibition | Potency, µM (top dose mostly 108 µM), usual class: inhibitors | purified 12hLO, xylenol orange hydroperoxide absorbance | 1.1% of 580,000 active
# Target sequence (P18054 whole entry, looked up): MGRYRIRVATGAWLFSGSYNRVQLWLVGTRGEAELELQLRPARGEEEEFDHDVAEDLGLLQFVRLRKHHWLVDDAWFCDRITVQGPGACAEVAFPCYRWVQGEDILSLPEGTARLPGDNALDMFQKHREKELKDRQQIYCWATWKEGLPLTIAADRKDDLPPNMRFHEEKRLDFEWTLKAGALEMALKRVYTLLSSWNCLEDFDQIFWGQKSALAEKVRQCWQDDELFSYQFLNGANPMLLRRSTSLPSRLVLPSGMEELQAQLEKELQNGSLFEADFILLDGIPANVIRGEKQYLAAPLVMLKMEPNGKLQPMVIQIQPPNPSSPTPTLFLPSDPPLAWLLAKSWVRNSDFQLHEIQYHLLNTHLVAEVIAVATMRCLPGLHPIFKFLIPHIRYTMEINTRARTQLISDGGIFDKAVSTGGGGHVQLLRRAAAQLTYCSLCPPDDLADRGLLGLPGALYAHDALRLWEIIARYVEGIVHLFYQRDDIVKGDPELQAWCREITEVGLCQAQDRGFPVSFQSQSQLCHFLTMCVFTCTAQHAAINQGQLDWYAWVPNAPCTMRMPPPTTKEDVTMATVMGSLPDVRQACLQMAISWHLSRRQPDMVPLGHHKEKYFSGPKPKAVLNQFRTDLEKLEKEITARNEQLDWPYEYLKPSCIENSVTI
#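 Purified human 12hLO at 150 nM in 25 mM Hepes, 0.01% Triton X-100, pH 7.0, preincubated 15 min at room temperature with compound. Reaction started with 40 uM arachidonic acid, 30 min at room temperature. Hydroperoxide measured by Fe-xylenol orange, 573/405 nm absorbance ratio.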
# ELG1 DNA repair = inhibitors of ELG1-dependent DNA repair in HEK293T cells; Potency, µM (highest dose often 46.1 µM), usual class: inhibitors; HEK293T ELG1-luciferase reporter, luminescence, 16 h; DNA damage induced by 5-fluorouridine; AID 504467; 2.3% of 330,000 active; further: nearly all actives have a fitted effect of over 55% in size
#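 In this reporter screen, reduction of luminescence relative to DMSO vehicle indicated activity. Compounds and 5-fluorouridine were added together to 2,000 cells per well, incubated for 16 hr at 37 °C, then developed with ONE-Glo.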
# VP16 counter = inhibits Gal4-VP16 luciferase reporter, ROR gamma counter-screen. Drosophila S2 Gal4-VP16 UAS-luciferase, luminescence, 20 h. AID 2546. 3.5% of 310,000 active. Potency, µM (doses to about 53.6 µM), hits mostly inhibitors;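 further: Gal4-VP16 expression switched on by copper sulfate through the metallothionein promoter; nearly all actives have a fitted effect of over 50% in size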
# Numbers stand for hits; - = inactive; ? = inconclusive; . = no result shown. Compounds with a hit are over-represented: about 15% of the library has one in this group of screens. The call rests on the fitted dose curve; in most records, active means well fitted curve in the direction sought with a large enough effect; inconclusive means small, poorly fitted or top-dose-only effect, or another doubt; inactive means no such curve, though single readings can be large; an effect the other way counts as inactive or inconclusive.
SMILES,RORg inh,DT40 TDP1 no CPT,DT40 TDP1 CPT,ALOX12 inh,ELG1 DNA repair,VP16 counter
CCOC(=O)Nc1cccc(Cl)c1C,-,-,-,-,-,-
Cc1ccc(/C(O)=C/C(=O)C(=O)NNC(=O)C(O)(c2ccccc2)c2ccccc2)cc1,?,-,-,?,-,?
CCCNc1ccc(-c2nc(-c3ccco3)no2)cc1[N+](=O)[O-],.,-,-,?,.,.
COc1ccc(C(=O)Nc2ccc3ncccc3c2)cc1,?,?,5.8µM,-,?,?
C=CCn1c(=O)c(C(=O)NCc2ccc3c(c2)OCO3)c(O)c2cc(OC)c(OC)cc21,-,18.4µM,?,-,-,-
O=C(NN1C(=O)/C(=C/c2cccs2)SC1=S)c1ccncc1,-,-,-,?,4.1µM,-
COc1cccc(C(=O)N2CCC(N3C[C@H](O)C[C@H]3C(=O)N3CC=C(c4ccccc4)CC3)CC2)c1,.,.,.,-,.,.
C=CCc1ccc(OCCn2cccc2C=O)c(OC)c1,0.631µM,?,-,-,?,0.562µM
COc1ccc(NC(=O)c2ccccc2N(Cc2ccccc2)S(C)(=O)=O)c(OC)c1,?,?,23.1µM,-,?,-
CCCOC(=O)c1ccccc1,-,-,-,-,.,-
CCc1ccc(OCCCCn2c(CCNC(=O)C3CCCCC3)nc3ccccc32)cc1,.,10µM,7.1µM,.,.,.
O=C1CC(c2ccccc2)Cc2[nH]c(=O)c(C(=O)Nc3ccc(OC(F)(F)F)cc3)cc21 (centres undefined),.,-,-,-,.,.
Cc1ccc(C)c(N2CCN(CCCNC(=O)Cn3cccc3C(=O)c3ccccc3C)CC2)c1,?,2.6µM,2.6µM,-,?,?
COc1ccc(CNC(=O)/C=C/c2ccco2)cc1OC,-,-,-,-,-,-
CCc1ccccc1NCC(=O)Nc1sc2c(c1C#N)CCCCC2,.,.,.,-,.,.
CCc1cccc(C)c1NC(=S)NCCc1c(C)[nH]c2ccc(C)cc12,2.24µM,20.6µM,10.3µM,?,-,5.62µM
O=C(CCCc1ccccc1)N1CC(c2noc(COc3ccccc3)n2)C1,.,.,.,-,.,.
Cc1cccc(NC(=O)c2cc(S(=O)(=O)N3CCN(c4ccccc4F)CC3)ccc2F)c1C,.,?,?,-,.,.
COc1ccc2nc(C)c3c(c2c1)OC(C(C)(Cl)Br)C3 (centres undefined),5µM,18µM,?,?,?,-
CCN(CC)c1ccc(/C=N/NC(=O)c2ccc3nc[nH]c3c2)c(O)c1,?,?,18.4µM,.,?,-
COc1ccc(Cl)cc1S(=O)(=O)N1CCN(C(=O)c2cc(-c3ccc(Br)cc3)n[nH]2)CC1,.,9.2µM,11.6µM,-,.,.
Cc1ccc(NC(=O)c2c(C)oc3ncn(C)c(=O)c23)cc1F,.,18µM,?,-,.,.
O=C(Nc1cccc(-c2ccc(N3CCCCC3)nn2)c1)c1ccco1,.,13µM,?,?,?,.
CCCn1c2ccccc2c2nnc(SCC(=O)Nc3ncccn3)nc21,-,?,26µM,-,?,-
CC(=C\c1ccccc1)/C=C1/SC(=S)N(CC(=O)O)C1=O,.,-,-,.,.,.
SMILES,RORg inh,DT40 TDP1 no CPT,DT40 TDP1 CPT,ALOX12 inh,ELG1 DNA repair,VP16 counter
CC(C)C(=O)NC(Nc1cccc2ccccc12)C(Cl)(Cl)Cl (centres undefined),.,.,.,11µM,.,.
CN1CC(COCc2ccccc2)Oc2ccccc2S1(=O)=O (centres undefined),.,-,?,?,-,.
O=[N+]([O-])c1ccccc1/C=N\N1CCN(Cc2ccccc2Cl)CC1,-,?,-,-,?,-
COC[C@@H]1CN(Cc2cccc(OC)c2OC)C[C@H]1c1ccccn1,.,.,.,-,.,.
CCn1c(C(=O)N2CCC(C(=O)NCCc3ccccc3)CC2)cc2sccc21,.,26µM,?,-,.,.
CN(C(=O)CSc1cn(CC(=O)N2CCCCC2)c2ccccc12)c1ccccc1,.,?,?,-,.,.
CCOC(=O)N1CCN(c2ncnc3scc(-c4ccccc4)c23)CC1,-,8.2µM,15µM,-,?,-
CC(C)=CCC/C(C)=C/CNCC(O)CN1CCOCC1 (centres undefined),.,.,.,0.631µM,.,.
